The panel holds about 83,000 compounds, 20% with a hit somewhere; the sample as a whole holds those more often.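 In brief: 96-well plates, 48 h treatment, single concentration, percent growth endpoint.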 Unmarked numbers belong to inactive results. Activity calls are given as the source filed them. How the source made its calls: active means growth percent below 10; inactive means the rest.

For the test, the system named is HL-60(TB) leukemia. The experiment in a line: NCI-60 one-dose screen, 48 h (100 = growth as untreated, 0 = no growth, -100 = all killed). The conditions noted are these: 10 µM unless noted.
In the case of `CCCCCCCCCCCCCCCCCCOc1ccccc1CC(=O)NCC[N+]1(C)CCOCC1`, the growth was -10.6% (active). As for `COc1cccc(-c2nc3sccn3c2-c2ccnc(NCCN3CCCNS3(=O)=O)n2)c1`, the growth was 108%. Consider `Cc1c(C)c(C)c([N+](=O)[O-])c([N+](=O)[O-])c1C`, for which the growth was 109%. To `CCCCCCN1CSC(=S)N(CCCCCC)C1` belongs 112%.

The values above are taken from PubChem BioAssay (NCI).
